Data on 80 compounds can be found in PubChem BioAssay AID504706 (National Center for Advancing Translational Sciences (NCATS), 2011).

The campaign covered roughly 320,000 compounds. About 200 (0.062%) were called active. About 6% were inconclusive and are not listed. Calls follow the shape of the dose curve; as a rule, active = well fitted activation curve with a large enough effect; inconclusive = small, poorly fitted or top-dose-only effect; inactive = no such curve, though single readings can be large or run the other way. Shown is part of a subset that was picked to be rich in actives. Where a call stands in place of a potency, no number is given.
Potency is read from the fitted curve at half-maximal effect.

The nature of the test: qHTS assay for re-activators of p53 using a Luc reporter. Also: nearly all actives have a fitted effect of over 45% in size. The following applies: H1299 p53-A138V BP100-luciferase reporter, luminescence, 24 h; series mostly up to 92.2 µM. An excerpt: The p53 tumor suppressor plays a key role in suppression of tumorigenesis and in human carcinogenesis. It is frequently found inactivated in human cancers, mainly by point mutation. These point mutations are found in a wide variety of human cancers and a majority of them affect the DNA binding domain of the protein. The point mutations either alter native p53 conformation or abolish DNA contact. Additionally, cancer cells with p53 mutations are more resistant to chemo-radiation therapies. In order to find activators to reactivate this important protein, a cell-based screen for p53-dependent luciferase-reporter expression was developed. A p53-null H1299 lung cancer cell line was stably co-transfected with a temperature sensitive p53 mutant, p53-A138V, and a p53-responsive BP100-luciferase reporter. This cell model has previously been characterized in a gene chip profiling experiment for p53 activation. By lowering the culture temperature from 37 deg C (mutant p53 conformation) to 32 deg C (w.t. p53 conformation), a 30-60 fold increase in activation of luciferase activity is observed. At assay temperate, 37 deg C, basal reporter expression is very low and after the addition of detection reagent, a luminescent read-out is carried out. NIH Chemical Genomics Center [NCGC] NIH Molecular Libraries Probe Production Centers Network [MLPCN] MLPCN Grant: DA031088-01A1 Assay Provider (PI): Yi Sung, University of Michigan at Ann Arbor
5ul of 1000 cells per well are dispensed in all wells except column 4, into white solid-bottom TC-treated Kalypsys plates. The cells are kept in Opti-MEM and supplemented with 10% FBS and dispensed using a Multidrop (Thermo). Then using the Kalypsys pin-tool, 23nl of compounds are pinned. The compounds are starting concentration at 10mM, with 1:5 dilution, 4 points, and the control compound nocodazole is pinned in column 1 at 25mM, 1:3 dilution, in duplicate, 25mM nocodazole is pinned in column 2. Please note, all concentrations are working concentrations. 5ul of 1pM purified luciferase enzyme is dispensed using the Kalypsys dispenser in column 4. Plates are incubated for 24 hrs at 37 deg C, 5% CO2, and 95% humidity. Then 4ul of the detection reagent Amplite (ABD Bioquest) is added using the Kalypsys dispenser. Plates are incubated for 10 min at ambient room temperature and are then read on the ViewLux (Perkin Elmer) using a clear filter for a luminescent read-out.
In general terms: In qHTS, concentration-response curves come from the screen itself.
In the case of `Cc1cc(C(=O)N/N=C\C(Br)=C\c2ccccc2)c(C)o1`, the Potency is 31.6 µM (active). The entry for `CCN(C[C@H]1N[C@@](CC)(C(=O)OC)[C@H]2C(=O)N(Cc3ccccc3)C(=O)[C@@H]12)S(=O)(=O)c1ccccc1` is “inactive”; for `O=C(CSc1ncn[nH]1)Nc1nc(-c2cccc([N+](=O)[O-])c2)cs1` it is “inactive”; for `CCOC(=O)C1=CN(Cc2ccc(Br)cc2)S(=O)(=O)NC1C` (stereo not given) it is “inactive”. Consider `C=CC[C@@H](CC(=O)NCCO)C(=O)N[C@H](C)COC(=O)[C@@H](CC=C)CC(=O)OC(C)(C)C`, for which the Potency entry was “inactive”. As for `COc1ccc(CCNC(=O)COC(=O)c2ncc(Cl)c(Cl)c2Cl)cc1OC`, the Potency result is “inactive”.

On to `Cc1c(NC(=O)C(C)OC(=O)c2ccccc2O)c(=O)n(-c2ccccc2)n1C` (stereo not given), for which the Potency result was “inactive”. The entry for `CCCc1cc(=O)[nH]c(SCC(=O)Nc2ccc(C(=O)Nc3ccccc3OC)cc2)n1` is “inactive”; for `O=C(CSc1nc2ccccc2c(=O)n1-c1ccccc1F)N1CCOCC1` it is “inactive”; for `Cn1c(N)c(C(=O)COC(=O)c2cccc(S(=O)(=O)N3CCOCC3)c2)c(=O)n(C)c1=O` it is “inactive”.

For `COc1ccc(CNC(=O)C[C@H]2C[C@H](C(=O)N3CCOCC3)[C@@]3(CCC4CCCC4)c4[nH]c5ccc(Cl)cc5c4CCN3C2=O)cc1OC`, the Potency result is “inactive”.

As for `Cc1noc(C)c1NC(=O)Nc1ccc2c(c1)C(=O)N([C@H](C)CO)C[C@H](C)[C@@H](CN(C)C(=O)Nc1ccc(C(F)(F)F)cc1)O2`, the Potency result was “inactive”. On to `CCNC(=O)CSc1nc(-c2ccccc2)cs1`, for which the Potency result was “inactive”.

With `O=C1CCC/C=C\C[C@@H](CC(=O)N(CCO)Cc2ccccc2)C(=O)NCCO1`, the Potency result was “inactive”. Consider `Cc1cc(C(=O)NNC(=O)c2ccccc2O)c(C)o1`, for which the Potency result is “inactive”. In the case of `CCOC(=O)[C@H]1[C@H]2COc3ccccc3[C@@H]2N2C(=O)CN(Cc3ccccc3)C(=O)[C@@]12C`, the Potency result is “inactive”. For the compound `COc1ccccc1-c1nnc2n1N=C(c1ccc(OC(F)F)c(OCC3CC3)c1)CS2`, the Potency entry is “inactive”. Take `COc1ccc(C(=O)COC(=O)CN2C(=O)C3CC=CCC3C2=O)c(OC)c1` (stereo not given): the Potency entry is “inactive”.

As for `COc1ccc(CNc2nc(NCc3ccc(OC)cc3)c3ncn(C4CCCC4)c3n2)cc1`, the Potency result was “inactive”. Turning to `Cc1ccc(C(=O)NCC(=O)NC2CC2)cc1`, the Potency entry was “inactive”. The result for `COC(=O)c1ccc(/C=C/c2c(-c3ccc(OC)cc3)sc3ccccc23)cc1` reads “inactive”; that for `CCN(CC)c1ccc(C(=O)N/N=C(\C)c2cccc(OC)c2)cc1`, “inactive”.

As for `C[C@H](CO)N1C[C@H](C)[C@@H](CN(C)Cc2ccc(-c3ccccc3)cc2)Oc2ccc(NC(=O)Cn3cnnn3)cc2C1=O`, the Potency entry was “inactive”.

Turning to `CC1O[C@@H](OC2C(O)C(C)O[C@H](OC(=O)[C@]34CCC(C)(C)C[C@H]3C3=CCC5[C@@]6(C)CC(O)C(O[C@@H]7OC(CO)C(O)[C@@H](O)[C@@H]7O)[C@@](C)(C(=O)O)C6CC[C@@]5(C)[C@]3(CO)CC4)C2O[C@H]2OC(C)[C@@H](O[C@@H]3OCC(O[C@@H]4OC(CO)C(O)[C@H](O)C4O)[C@@H](O)[C@@H]3O)[C@H](O)C2O)C(O)C(O)C1O` (stereo not given in full), the Potency entry is “inactive”.

In the case of `CC(C)(C)OC(=O)C[C@H]1C/C=C\C[C@@H](CC(=O)N[C@H](CO)Cc2ccccc2)C(=O)NC[C@@H](c2ccccc2)OC1=O`, the Potency entry was “inactive”. `CN(C(=O)CSc1cccc[n+]1[O-])C1CCCCC1`: the Potency entry was “inactive”. Take `COc1ccc2[nH]c3c(c2c1)CCN1C(=O)C(CC(=O)NCCCN(C)C)C[C@H](C(=O)N2CCOCC2)[C@@]31CCC1CCCC1` (stereo not given in full): the Potency entry was “inactive”. Turning to `CC(C)N(C(=O)[C@H]1C[C@H](CC(=O)NC(C)(C)C)C(=O)N2CCc3c([nH]c4ccc(Cl)cc34)[C@]12C)C(C)C`, the Potency result was “inactive”. The entry for `Cc1cccc(NC(=O)c2ccc(S(=O)(=O)N(C)c3ccccc3)cc2)n1` is “inactive”. The entry for `CN(c1ccccc1)S(=O)(=O)c1cc(C(=O)N2CCN(c3ncccn3)CC2)ccc1Cl` is “inactive”; for `O=C(CCc1nc2ccccc2c(=O)[nH]1)OCC(=O)c1cccc(Cl)c1` it is “inactive”.

`COC(=O)[C@]1(Cc2ccccc2)N[C@H](CN(C)S(=O)(=O)c2ccc(OC(F)(F)F)cc2)[C@@H]2C(=O)N(C)C(=O)[C@@H]21`: the Potency result is “inactive”.

For the compound `COc1ccc(CCOC2OC(CO)C(OC(=O)/C=C/c3ccc(O)c(OC)c3)C(O[C@H]3O[C@@H](C)[C@H](O)[C@@H](O)[C@H]3O)C2O)cc1O` (stereo not given in full), the Potency entry was “inactive”.

As for `Nc1ncnc2c1ncn2[C@@H]1O[C@H](CNCc2cccn2-c2nccs2)[C@@H](O)[C@H]1O`, the Potency result was “inactive”. As to `CN(Cc1ccc(CNC[C@H]2O[C@@H](n3cnc4c(N)ncnc43)[C@H](O)[C@@H]2O)o1)S(C)(=O)=O`, the Potency entry is “inactive”.

As to `CCCCNc1c(-c2ccc(OC)c(Sc3ccc(OC)cc3)c2)nc2ccc(Cl)cn12`, the Potency entry was “inactive”. As to `COc1cc(C)ccc1OCC(=O)OCC(=O)c1ccc[nH]1`, the Potency result is “inactive”. As for `COc1ccc2nc3n(c(=O)c2c1)-c1ccc(Cl)cc1C(=O)NC3Cc1ccccc1` (stereo not given), the Potency entry is “inactive”. For `CCN1C[C@@H]2[C@@H]3C(=O)N(Cc4ccccc4)C(=O)[C@@H]3[C@](Cc3ccccc3)(C(=O)OC)N2C1=NC1CCCCC1`, the Potency entry was “inactive”.

Take `COc1ccc(C/C(C)=N/NC(=O)c2cc(C)oc2C)cc1`: the Potency result was “inactive”. The result for `CCN(CC)C(=O)[C@H]1C[C@H](CC(=O)NCC23CC4CC(CC(C4)C2)C3)C(=O)N2CCc3c([nH]c4cc(CCC(=O)N(C)C)ccc34)[C@]12C` reads “inactive”; that for `CC(C)(C)OC(=O)C1=C(CO)CS[C@@H]2[C@H](NC(=O)Cc3ccccc3)C(=O)N12`, “inactive”; that for `COc1cc(C2CC(=O)Oc3cc(OC)c(OC)c(OC)c32)cc(OC)c1OC` (stereo not given), “inactive”. Consider `O=C(COC(=O)c1cc[n+]([O-])cc1)Nc1ccc(Cl)c(C(F)(F)F)c1`, for which the Potency result is “inactive”. As to `Cc1cccc(C)c1Nc1nnc(SCC(=O)NCCCN2CCCC2=O)s1`, the Potency entry is “inactive”.

Turning to `COc1ccc2[nH]c3c(c2c1)CCN1C(=O)C(CC(=O)NCCc2ccccn2)C[C@H](C(=O)N2CCOCC2)[C@@]31C` (stereo not given in full), the Potency entry was “inactive”.

As for `Cc1ccc(S(=O)(=O)N2CCN(C(=O)CN3C(=O)NC(C)(c4ccc(Cl)cc4)C3=O)CC2)c(C)c1` (stereo not given), the Potency result is “inactive”.

Turning to `CSc1ccc(/C=N/NC(=O)c2cccc(Cl)c2)cc1`, the Potency was 10 µM (active).

For `O=C(CSc1nc(-c2ccccc2)cs1)Nc1cccc([N+](=O)[O-])c1`, the Potency was 35.5 µM (active). As for `Cc1cccc(-c2noc(CCC(=O)NC3CCCC3)n2)c1`, the Potency result was “inactive”. For the compound `CC(C)n1cnc2c(NCc3ccccc3)cc(OCC3CCN(C)CC3)cc21`, the Potency entry is “inactive”.

`CC(C)NC(=O)Nc1cccc2c1O[C@@H](CN(C)S(=O)(=O)c1ccc(F)cc1)[C@@H](C)CN([C@H](C)CO)C2=O`: the Potency entry was “inactive”.

For `Cc1ccc(S(=O)(=O)N2CCN(C(=O)COC(=O)CNC(=O)c3ccc(C(C)(C)C)cc3)CC2)c(C)c1`, the Potency result was “inactive”.

As to `CNC[C@@H]1Oc2c(NS(C)(=O)=O)cccc2C(=O)N([C@@H](C)CO)C[C@H]1C`, the Potency entry was “inactive”. Turning to `N#CCCN(C(=O)COC(=O)c1ccc2c(c1)OCCO2)c1ccccc1`, the Potency entry is “inactive”. The entry for `O=C(NC(=S)Nc1ccc(Br)cc1F)C1CCCCC1` is “inactive”; for `C#CCOCCOCCOCCNc1nc(N2CCN(C(=O)[C@H](CCC(=O)O)n3cc(CN)nn3)CC2)nc(N2CCN(C(=O)[C@H](CCC(=O)O)n3cc(CN)nn3)CC2)n1` it is “inactive”; for `Cc1cccc(-c2noc(-c3ccc(F)cc3)n2)c1` it is 31.6 µM (active). In the case of `O=S(=O)(c1cccs1)N1CCN(CCOc2ccccc2)CC1`, the Potency entry is “inactive”. The result for `CC[C@]1(C(=O)OC)[C@H]2C(=O)N(Cc3ccccc3)C(=O)[C@H]2[C@H]2CN=C(SCc3ccc(Cl)cc3)N21` reads “inactive”.

In the case of `O=C1[C@@H](c2ccccc2)[C@@H](c2ccccc2)N1c1cccnc1`, the Potency entry was “inactive”. As to `COc1ccc(OC)c(NC(=O)COC(=O)Cc2ccsc2)c1`, the Potency entry was “inactive”. With `O=C(COC(=O)CSc1ccccc1)Nc1ccc(F)cc1F`, the Potency entry was “inactive”. For `C=CCC[C@@H](Cc1ccc(F)cc1)C(=O)O[C@H](CNC(=O)[C@H](CC=C)CC(=O)N(CCO)Cc1ccccc1)c1ccccc1`, the Potency result was “inactive”. Turning to `CCN(CC(=O)NC(C)C)C(=O)c1cc(S(=O)(=O)N2CCCCC2)ccc1N1CCCCC1`, the Potency entry is “inactive”. Regarding `Cc1c(Cl)cnc(NC(=O)COC(=O)C2CCCC2)c1Cl`, the Potency entry was “inactive”. As for `C=CC1=C(C(=O)O)N2C(=O)[C@@H](NC(=O)/C(=N\OCC(=O)O)c3csc(N)n3)[C@H]2SC1`, the Potency entry is “inactive”.

As to `CN(C(=O)c1cccc(NC(=O)C2CCN(C(=O)OC(C)(C)C)CC2)c1)C1CCC1`, the Potency result was “inactive”. Turning to `CC(C)c1cc(C(=O)N/N=C/C(Br)=C/c2ccccc2)n[nH]1`, the Potency result is “inactive”. The result for `CC[C@@H](C)[C@@H]1CN([C@@H](C)CN2CCC[C@H]2CN2C(N)=NC[C@H]2C(C)C)C(=N)N1CCc1ccc(Cl)c(Cl)c1` reads “inactive”. On to `C/C(=N\Nc1ncc(Cl)cc1Cl)c1cccs1`, for which the Potency result is “inactive”. In the case of `CC(C)(C)OC(=O)C[C@@H]1C/C=C\C[C@H](CC(=O)N[C@@H](CO)Cc2ccccc2)C(=O)N[C@H](Cc2ccccc2)COC1=O`, the Potency entry is “inactive”. As to `C[C@H](CO)N1C[C@H](C)[C@H](CN(C)C(=O)Nc2ccc(C(F)(F)F)cc2)Oc2c(NC(=O)c3ccncc3)cccc2C1=O`, the Potency entry was “inactive”. For `CN=C(Nc1cccc(S(=O)(=O)N2CCOCC2)c1)c1ccccc1`, the Potency entry was “inactive”.

As to `CSCCC1NC(=O)N(CC(=O)Nc2cccc(S(=O)(=O)N3CCCCCC3)c2)C1=O` (stereo not given), the Potency result was “inactive”. Regarding `CC(C)(C)OC(=O)C[C@@H]1C/C=C\C[C@@H](CC(=O)N[C@@H](CO)Cc2ccccc2)C(=O)N2CCC[C@H]2COC1=O`, the Potency entry is “inactive”. As for `Nc1ncnc2c1ncn2[C@@H]1O[C@H](CNS(=O)(=O)c2ccc(-c3ccno3)s2)[C@@H](O)[C@H]1O`, the Potency result is “inactive”. Consider `O=C(COC(=O)c1cccc(Cl)c1)NC(=O)NCc1ccccc1`, for which the Potency result is “inactive”. With `CCCc1nc2ccccc2c(C(=O)OCC(=O)c2ccc3c(c2)NC(=O)CO3)c1CC`, the Potency result is “inactive”. Take `COc1cc(C(=O)OCc2cc(=O)n3ccsc3n2)ccc1OC(C)C`: the Potency entry is “inactive”.
